Data as given in ChEMBL document CHEMBL2218924, “A broad activity screen in support of a chemogenomic map for kinase signalling research and drug discovery” (Biochem J, 2013).

Assays:
[1] = target: T1, Mitogen-activated protein kinase kinase kinase 7 (Homo sapiens) (UniProt O43318); details: at 10 µM
T1 sequence (whole entry): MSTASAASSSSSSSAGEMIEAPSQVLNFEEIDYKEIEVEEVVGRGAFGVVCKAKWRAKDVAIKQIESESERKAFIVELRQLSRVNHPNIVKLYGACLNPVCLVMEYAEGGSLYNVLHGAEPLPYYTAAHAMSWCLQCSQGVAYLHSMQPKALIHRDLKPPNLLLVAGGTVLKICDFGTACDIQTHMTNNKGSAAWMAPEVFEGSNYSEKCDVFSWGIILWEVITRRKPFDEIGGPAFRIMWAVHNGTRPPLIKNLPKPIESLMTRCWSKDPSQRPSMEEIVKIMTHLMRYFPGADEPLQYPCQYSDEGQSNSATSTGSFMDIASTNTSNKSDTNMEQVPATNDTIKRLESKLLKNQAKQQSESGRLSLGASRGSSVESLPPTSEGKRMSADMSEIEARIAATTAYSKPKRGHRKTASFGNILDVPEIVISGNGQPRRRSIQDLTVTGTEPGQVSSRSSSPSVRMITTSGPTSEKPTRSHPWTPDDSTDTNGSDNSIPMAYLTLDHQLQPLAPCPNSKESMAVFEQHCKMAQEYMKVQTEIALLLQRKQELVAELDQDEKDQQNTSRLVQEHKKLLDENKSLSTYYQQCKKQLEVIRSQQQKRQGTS

[2] = target: T2, Serine/threonine-protein kinase TBK1 (Homo sapiens) (UniProt Q9UHD2); details: at 1 µM
T2 sequence (whole entry): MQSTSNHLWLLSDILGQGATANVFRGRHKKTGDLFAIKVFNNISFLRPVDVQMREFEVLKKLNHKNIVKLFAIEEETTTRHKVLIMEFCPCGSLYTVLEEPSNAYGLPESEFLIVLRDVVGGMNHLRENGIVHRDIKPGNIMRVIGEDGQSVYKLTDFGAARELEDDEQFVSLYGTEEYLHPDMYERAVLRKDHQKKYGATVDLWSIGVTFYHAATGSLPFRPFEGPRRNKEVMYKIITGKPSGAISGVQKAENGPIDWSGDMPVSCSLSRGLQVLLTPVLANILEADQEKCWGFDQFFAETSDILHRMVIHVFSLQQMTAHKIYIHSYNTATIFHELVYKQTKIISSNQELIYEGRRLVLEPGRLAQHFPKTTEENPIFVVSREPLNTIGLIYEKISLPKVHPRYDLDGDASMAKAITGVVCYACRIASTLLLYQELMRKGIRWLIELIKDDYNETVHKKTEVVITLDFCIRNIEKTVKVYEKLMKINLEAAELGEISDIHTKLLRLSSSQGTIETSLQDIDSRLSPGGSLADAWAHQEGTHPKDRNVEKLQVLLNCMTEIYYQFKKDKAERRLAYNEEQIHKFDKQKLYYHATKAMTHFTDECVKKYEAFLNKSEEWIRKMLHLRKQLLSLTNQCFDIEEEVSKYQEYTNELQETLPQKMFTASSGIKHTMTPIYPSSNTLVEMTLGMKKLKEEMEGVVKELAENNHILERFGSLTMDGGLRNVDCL

[3] = target: T2, Serine/threonine-protein kinase TBK1 (Homo sapiens); details: at 10 µM
[4] = target: T3, Inhibitor of nuclear factor kappa-B kinase subunit alpha (Homo sapiens) (UniProt O15111); details: at 1 µM
T3 sequence (whole entry): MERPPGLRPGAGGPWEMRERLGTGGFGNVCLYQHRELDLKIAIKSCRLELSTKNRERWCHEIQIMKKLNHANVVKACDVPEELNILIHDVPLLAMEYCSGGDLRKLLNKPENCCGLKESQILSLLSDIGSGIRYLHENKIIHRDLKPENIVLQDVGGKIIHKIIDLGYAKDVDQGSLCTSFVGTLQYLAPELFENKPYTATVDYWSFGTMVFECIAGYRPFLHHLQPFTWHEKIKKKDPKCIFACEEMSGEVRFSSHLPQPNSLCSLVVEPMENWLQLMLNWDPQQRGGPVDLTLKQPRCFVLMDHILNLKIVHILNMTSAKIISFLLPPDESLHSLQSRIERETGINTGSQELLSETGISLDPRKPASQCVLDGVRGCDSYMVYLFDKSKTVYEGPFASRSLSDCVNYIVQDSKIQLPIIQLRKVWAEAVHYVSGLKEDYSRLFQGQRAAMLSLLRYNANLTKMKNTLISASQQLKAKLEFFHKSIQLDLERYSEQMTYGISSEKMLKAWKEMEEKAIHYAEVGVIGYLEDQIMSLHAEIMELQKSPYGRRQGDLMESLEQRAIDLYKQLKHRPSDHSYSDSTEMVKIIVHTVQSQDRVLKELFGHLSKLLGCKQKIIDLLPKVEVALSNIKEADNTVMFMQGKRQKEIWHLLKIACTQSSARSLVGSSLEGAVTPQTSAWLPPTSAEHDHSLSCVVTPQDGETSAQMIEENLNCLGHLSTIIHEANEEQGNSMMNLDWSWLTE

[5] = target: T3, Inhibitor of nuclear factor kappa-B kinase subunit alpha (Homo sapiens); details: at 10 µM
[6] = target: T4, Inhibitor of nuclear factor kappa-B kinase subunit beta (Homo sapiens) (UniProt O14920); details: at 1 µM
T4 sequence (whole entry): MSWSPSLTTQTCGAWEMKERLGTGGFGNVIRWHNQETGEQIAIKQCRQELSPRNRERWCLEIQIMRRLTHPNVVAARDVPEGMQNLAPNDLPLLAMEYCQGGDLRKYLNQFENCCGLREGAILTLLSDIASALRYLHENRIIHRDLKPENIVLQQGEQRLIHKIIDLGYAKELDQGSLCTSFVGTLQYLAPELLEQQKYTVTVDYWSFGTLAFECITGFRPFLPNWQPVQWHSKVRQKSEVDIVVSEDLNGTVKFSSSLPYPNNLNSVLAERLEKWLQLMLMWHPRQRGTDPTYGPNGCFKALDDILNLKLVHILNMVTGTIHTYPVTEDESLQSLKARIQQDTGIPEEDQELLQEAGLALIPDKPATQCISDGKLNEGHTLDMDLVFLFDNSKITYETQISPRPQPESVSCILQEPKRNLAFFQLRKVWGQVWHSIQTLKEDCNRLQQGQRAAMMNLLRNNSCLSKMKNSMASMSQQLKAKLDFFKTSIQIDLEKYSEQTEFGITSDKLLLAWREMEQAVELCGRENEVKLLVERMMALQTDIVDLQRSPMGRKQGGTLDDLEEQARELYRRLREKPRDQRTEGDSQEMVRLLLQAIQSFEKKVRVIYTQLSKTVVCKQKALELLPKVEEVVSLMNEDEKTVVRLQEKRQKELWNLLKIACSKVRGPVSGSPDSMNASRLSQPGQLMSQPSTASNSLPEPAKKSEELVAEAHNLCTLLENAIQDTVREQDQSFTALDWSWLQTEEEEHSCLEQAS

[7] = target: T4, Inhibitor of nuclear factor kappa-B kinase subunit beta (Homo sapiens); details: at 10 µM
[8] = target: T1, Mitogen-activated protein kinase kinase kinase 7 (Homo sapiens); details: at 1 µM
[9] = target: Insulin receptor (Homo sapiens) (UniProt P06213); details: at 1 µM
[10] = target: T5, Serine/threonine-protein kinase TAO2 (Homo sapiens) (UniProt Q9UL54); details: at 1 µM
T5 sequence (whole entry): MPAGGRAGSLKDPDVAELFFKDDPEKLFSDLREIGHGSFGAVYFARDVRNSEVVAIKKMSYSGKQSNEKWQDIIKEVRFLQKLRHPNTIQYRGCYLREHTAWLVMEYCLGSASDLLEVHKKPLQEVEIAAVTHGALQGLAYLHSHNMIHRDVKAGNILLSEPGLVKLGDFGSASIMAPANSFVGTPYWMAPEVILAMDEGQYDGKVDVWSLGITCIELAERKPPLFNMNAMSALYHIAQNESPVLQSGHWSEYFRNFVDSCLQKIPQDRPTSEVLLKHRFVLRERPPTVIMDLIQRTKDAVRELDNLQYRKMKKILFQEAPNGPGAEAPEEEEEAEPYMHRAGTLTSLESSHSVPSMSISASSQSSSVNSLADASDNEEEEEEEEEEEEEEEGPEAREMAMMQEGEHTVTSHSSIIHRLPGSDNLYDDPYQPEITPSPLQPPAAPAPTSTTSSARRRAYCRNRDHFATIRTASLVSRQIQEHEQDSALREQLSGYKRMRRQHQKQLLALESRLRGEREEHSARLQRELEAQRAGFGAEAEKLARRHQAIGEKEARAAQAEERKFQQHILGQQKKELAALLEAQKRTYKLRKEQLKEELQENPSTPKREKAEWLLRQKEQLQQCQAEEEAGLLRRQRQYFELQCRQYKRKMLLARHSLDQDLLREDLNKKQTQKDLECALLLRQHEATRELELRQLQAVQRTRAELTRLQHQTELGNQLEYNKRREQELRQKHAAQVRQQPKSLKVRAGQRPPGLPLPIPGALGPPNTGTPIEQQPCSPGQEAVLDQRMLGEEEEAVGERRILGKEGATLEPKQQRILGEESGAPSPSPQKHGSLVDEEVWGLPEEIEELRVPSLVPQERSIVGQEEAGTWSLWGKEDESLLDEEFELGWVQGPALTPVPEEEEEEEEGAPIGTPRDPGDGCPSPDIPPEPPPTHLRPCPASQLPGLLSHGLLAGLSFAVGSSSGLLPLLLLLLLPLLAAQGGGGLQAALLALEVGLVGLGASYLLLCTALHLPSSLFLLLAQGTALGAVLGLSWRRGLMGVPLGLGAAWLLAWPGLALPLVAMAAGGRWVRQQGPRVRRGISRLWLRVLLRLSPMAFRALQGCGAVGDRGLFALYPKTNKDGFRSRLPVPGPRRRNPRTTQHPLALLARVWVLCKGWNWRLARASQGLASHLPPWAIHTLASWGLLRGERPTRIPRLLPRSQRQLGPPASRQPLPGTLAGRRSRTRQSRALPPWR

[11] = target: T5, Serine/threonine-protein kinase TAO2 (Homo sapiens); details: at 10 µM

Insulin receptor (Homo sapiens), sequence (P06213 28-758 limits assumed): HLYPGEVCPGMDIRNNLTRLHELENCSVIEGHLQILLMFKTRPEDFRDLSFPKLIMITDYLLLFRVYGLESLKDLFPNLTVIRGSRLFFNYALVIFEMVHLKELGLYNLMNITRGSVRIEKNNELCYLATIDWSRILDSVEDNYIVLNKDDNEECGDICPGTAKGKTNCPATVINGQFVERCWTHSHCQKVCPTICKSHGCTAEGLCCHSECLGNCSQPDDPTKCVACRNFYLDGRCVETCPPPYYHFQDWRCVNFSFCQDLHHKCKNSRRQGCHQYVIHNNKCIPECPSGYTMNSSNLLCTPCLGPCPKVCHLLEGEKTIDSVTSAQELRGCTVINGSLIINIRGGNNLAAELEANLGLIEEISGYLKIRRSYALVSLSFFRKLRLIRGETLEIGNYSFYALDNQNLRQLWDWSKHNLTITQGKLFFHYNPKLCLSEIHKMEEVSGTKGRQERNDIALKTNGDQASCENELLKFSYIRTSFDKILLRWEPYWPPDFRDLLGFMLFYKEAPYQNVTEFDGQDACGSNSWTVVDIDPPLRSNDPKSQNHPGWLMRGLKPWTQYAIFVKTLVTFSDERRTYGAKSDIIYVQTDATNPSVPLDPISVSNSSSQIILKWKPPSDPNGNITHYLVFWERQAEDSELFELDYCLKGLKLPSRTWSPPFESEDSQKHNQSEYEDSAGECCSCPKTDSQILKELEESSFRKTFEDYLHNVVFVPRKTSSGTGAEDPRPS
Insulin receptor (Homo sapiens), sequence (P06213 763-1382 limits assumed): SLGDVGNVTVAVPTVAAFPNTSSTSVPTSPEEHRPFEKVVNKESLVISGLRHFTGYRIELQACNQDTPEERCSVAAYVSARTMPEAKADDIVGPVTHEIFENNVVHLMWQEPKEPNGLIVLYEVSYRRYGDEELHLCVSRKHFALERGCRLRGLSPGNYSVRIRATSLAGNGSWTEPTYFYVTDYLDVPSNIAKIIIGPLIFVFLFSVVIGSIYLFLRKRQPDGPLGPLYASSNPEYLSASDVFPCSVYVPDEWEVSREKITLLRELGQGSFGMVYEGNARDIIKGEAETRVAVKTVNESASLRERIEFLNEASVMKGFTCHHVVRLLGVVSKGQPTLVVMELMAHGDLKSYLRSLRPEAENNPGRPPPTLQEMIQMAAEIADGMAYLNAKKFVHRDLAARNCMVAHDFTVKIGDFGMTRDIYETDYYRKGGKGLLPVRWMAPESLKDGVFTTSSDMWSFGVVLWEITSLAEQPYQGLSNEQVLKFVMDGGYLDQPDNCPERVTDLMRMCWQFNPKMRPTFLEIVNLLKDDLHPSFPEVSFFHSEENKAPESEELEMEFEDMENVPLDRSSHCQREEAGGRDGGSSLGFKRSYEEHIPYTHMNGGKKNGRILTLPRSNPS

COc1ccc(CNC(=O)Nc2ncc([N+](=O)[O-])s2)cc1
residual activity [1]: 79% | residual activity [2]: 59% | residual activity [3]: 59% | residual activity [4]: 111% | residual activity [5]: 113% | residual activity [6]: 109% | residual activity [7]: 108%

CN([C@@H](Cc1ccc(OS(=O)(=O)c2cccc3cnccc23)cc1)C(=O)N1CCN(c2ccccc2)CC1)S(=O)(=O)c1cccc2cnccc12
residual activity [8]: 99% | residual activity [1]: 98% | residual activity [9]: 134%

O=C(Nc1ccc(Cl)cc1)c1ccccc1NCc1ccncc1
residual activity [10]: 101% | residual activity [11]: 61% | residual activity [9]: 100%

CCOc1nc(NC(=O)Cc2cc(OC)ccc2OC)cc(N)c1C#N
residual activity [2]: 79% | residual activity [3]: 68%
